Records with an inconclusive call do not appear. Activity calls are given as the source filed them. Unless noted, the rule behind the calls is not given here.
Legend:
[1] = qHTS profiling of the MIPE4 collection as inhibitors of Plasmodium falciparum (DD2) proliferation (Rep 2) (AID 743346); settings: P. falciparum Dd2 in erythrocytes, SYBR Green DNA, 72 h; at 28.5 µM unless noted
In short: (§1)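 Erythrocytes infected with P. falciparum (0.3% parasitemia, 2.5% hematocrit) incubated with compounds 72 h at 37 C, 5% CO2. Lysis with saponin/Triton buffer containing SYBR Green I, overnight at room temperature in the dark; DNA fluorescence (485/535 nm) normalised to 0.29 uM artemisinin and DMSO.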

[2] = qHTS profiling of the MIPE4 collection as inhibitors of Plasmodium falciparum (HB3) proliferation (AID 743347);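 note: plate controls were DMSO vehicle wells for no effect and artemisinin wells for full effect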; settings: P. falciparum HB3 in erythrocytes, SYBR Green DNA, 72 h; at 28.5 µM unless noted
In short: as §1

[3] = High-throughput drug toxicity screening in the BPDCN cell line Gen2.2 (AID 1224824); settings: Gen2.2 BPDCN cells; at 45.8 µM (top of the series) unless noted;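 note: cells exposed to compounds for 48 h before reading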
In short: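 Gen2.2 cells (500/well) in phenol red-free RPMI with 10% FBS were exposed to compounds for 48 h at 37 °C, 5% CO2. Viability was read by CellTiter-Glo luminescence and normalized to DMSO (100%) and 9.2 uM bortezomib (0%).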

[4] = High-throughput drug toxicity screening in the BPDCN cell line Cal-1 (AID 1224825); settings: Cal-1 BPDCN cell viability, qHTS; at 45.8 µM (top of the series) unless noted
In short: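 Cal-1 cells, 500 per well in phenol-red-free RPMI with 10% FBS, exposed to compounds for 48 hours at 37C, 5% CO2. Viability read by CellTiter-Glo luminescence; percent activity normalized to DMSO (100%) and 9.2 uM bortezomib final (0%).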

[5] = qHTS assay for measurement of the activity of small molecule inhibitors on Zika virus induced Caspase-3 activity in human iPSC derived neural progenitor cells (hNPCs) (AID 1224857; active = well fitted curve in the direction sought with a large enough effect; an effect the other way counts as inactive or inconclusive; note: % of control where 0% means no effect; nearly all actives have a fitted effect of over 65% in size)
In short: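 Percent inhibition of virus-induced caspase-3/7 luminescence (Caspase-Glo), scaled between uninfected cells and Zika-infected cells. hNPCs received compound 1 hr before ZIKV at 2 FFU/cell, with 6 hours infection at 37 C.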

[6] = qHTS assay for measurement of the activity of small molecule inhibitors on Zika virus induced Caspase-3 activity in human astrocytoma cells (AID 1224859; active = well fitted curve in the direction sought with a large enough effect; an effect the other way counts as inactive or inconclusive;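 note: plate controls were ZIKV-infected untreated cells for no effect and uninfected cells for full effect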)
In short: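 Luminescent caspase-3/7 read-out (30 min reagent, room temperature) in human SNB-19 cells infected 6 h with ZIKV (2 FFU/cell) after 1 h compound pre-incubation; Data were normalised to uninfected and infected wells.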

[7] = qHTS Screen of the MIPE 4.0 Collection Against Ewings Sarcoma (TC32) (AID 1259256; active = well fitted curve in the direction sought with a large enough effect; an effect the other way counts as inactive or inconclusive; note: nearly all actives have a fitted effect of over 45% in size; note: potency is the fitted concentration of half-maximal effect)
In short: (§2)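 Log-phase cells in RPMI with 5% FBS attached for 4 h, then received compounds as a titration for 48 h at 37C, 5% CO2. Viability was read by CellTiter-Glo luminescence and normalized to DMSO and no-cell wells.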

[8] = qHTS profiling of the MIPE4 collection as inhibitors of Plasmodium falciparum (3D7) proliferation (AID 743344);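 note: scaled between DMSO vehicle wells and 0.29 µM artemisinin as full inhibition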; settings: P. falciparum 3D7 in erythrocytes, SYBR Green DNA fluorescence, 72 h; at 28.5 µM unless noted
In short: as §1

[9] = qHTS profiling of the MIPE4 collection as inhibitors of Plasmodium falciparum (DD2) proliferation (AID 743345); settings: P. falciparum Dd2 in erythrocytes, SYBR Green DNA, 72 h; at 28.5 µM unless noted
In short: as §1

[10] = qHTS assay to identify small molecule inhibitors of chordoma cells - UCH-1 (AID 1259355; active = well fitted curve in the direction sought with a large enough effect; an effect the other way counts as inactive or inconclusive; note: % is set by controls: 0 for no effect and ±100 for the full control effect; nearly all actives have a fitted effect of over 55% in size)
In short: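 Cells (800/well) were seeded and left overnight at 37 C, 5% CO2, then treated with drugs at 15 concentrations plus a combination mix of auranofin, camptothecin, doxorubicin, rubitecan and topotecan. Viability after 48hr was read by CellTiter-Glo luminescence.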

[11] = qHTS assay to identify small molecule inhibitors of chordoma cells - UCH-2 (AID 1259356; active = well fitted curve in the direction sought with a large enough effect; an effect the other way counts as inactive or inconclusive; note: % is set by controls: 0 for no effect and ±100 for the full control effect)
[12] = qHTS Screen of the MIPE 4.0 Collection Against Ewings Sarcoma (EW8) (AID 1259255; active = well fitted curve in the direction sought with a large enough effect; an effect the other way counts as inactive or inconclusive; note: nearly all actives have a fitted effect of over 35% in size; note: potency is the fitted concentration of half-maximal effect;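 for viability: 100% = DMSO-treated cells and 0% = medium-only wells without cells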)
In short: as §2

[13] = qHTS profiling for inhibitors of Plasmodium falciparum (HB3) proliferation (AID 743324; active = well fitted curve in the direction sought with a large enough effect; an effect the other way counts as inactive or inconclusive;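 note: 100% = DMSO vehicle wells and 0% = artemisinin-treated control wells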); settings: Plasmodium falciparum HB3 blood-stage proliferation; at 28.7 µM (top of the series)
In short: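 P. falciparum HB3 grown in erythrocytes (0.3% parasitemia, 2.5% hematocrit final) with compound for 72 h at 37 C, 5% CO2. Parasite DNA detected by SYBR Green after saponin/triton lysis overnight; normalized to 0.29 uM artemisinin and DMSO.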

[14] = Identifying Small Molecule Inhibitors of Pancreatic Cancer Stem Cells (A2780, Spheroid) (AID 1259357; active = well fitted curve in the direction sought with a large enough effect; an effect the other way counts as inactive or inconclusive; note: potency is the fitted concentration of half-maximal effect;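 note: spheroids pre-formed over 14 days in stem cell medium on hydrogel; compound exposure lasted 48 h before the ATP luminescence read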); settings: Potency: A2780 spheroid viability
In short: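 After a 4 h attachment period, compounds were pinned into wells and cultures held 48 h under standard incubator conditions. Viability was then measured as CellTiter-Glo luminescence following 10 min at room temperature.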

[15] = Identifying Small Molecule Inhibitors of Pancreatic Cancer Stem Cells (SN12C, Adherent) (AID 1259358; active = well fitted curve in the direction sought with a large enough effect; an effect the other way counts as inactive or inconclusive;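 note: cell survival measured after 48 h of compound exposure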; note: potency is the fitted concentration of half-maximal effect)
In short: (§3)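 Spheroids grown 14 days in stem cell media on hydrogel-coated nonadherent plates; 2D lines seeded directly. Compounds added after 4 h attachment, 48 h at 37C, 5% CO2; CellTiter-Glo luminescence normalized to DMSO (no inhibition) and no-cell wells (full inhibition).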

[16] = Identifying Small Molecule Inhibitors of Pancreatic Cancer Stem Cells (A278, Adherent) (AID 1259361; active = well fitted curve in the direction sought with a large enough effect; an effect the other way counts as inactive or inconclusive; note: nearly all actives have a fitted effect of over 35% in size;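 for viability (% of control): 100% = DMSO-treated cells and 0% = cell-free media-only wells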)
In short: as §3

[17] = Identifying Small Molecule Inhibitors of Pancreatic Cancer Stem Cells (Panc1, Spheroid) (AID 1259359; active = well fitted curve in the direction sought with a large enough effect; an effect the other way counts as inactive or inconclusive;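 note: potency is the fitted concentration of half-maximal effect; compound exposure lasted 48 h before reading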); settings: Panc1 spheroid cancer stem cell viability
In short: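 Spheroids grown 14 days in stem cell media on nonadherent hydrogel before screening; cells attached 4 h, then compound exposure 48 h at 37C, 5% CO2. CellTiter-Glo luminescence normalized to DMSO (no inhibition) and no-cell wells (full inhibition).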

[18] = Identifying Small Molecule Inhibitors of Pancreatic Cancer Stem Cells (Panc1, Adherent) (AID 1259362; active = well fitted curve in the direction sought with a large enough effect; an effect the other way counts as inactive or inconclusive; note: potency is the fitted concentration of half-maximal effect;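 for viability, % of control: compound exposure lasted 48 h before the viability read; plate controls were DMSO-treated cells for no effect and cell-free media wells for full effect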); settings: Potency: viability
In short: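 Luminescent ATP readout (CellTiter-Glo) quantifies surviving cells after a 48 h drug incubation. Normalization uses DMSO wells as no inhibition and media-only wells as full inhibition; bortezomib served as positive control.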

Compound	parasite growth, % of control (lower = inhibition) [1] [%]	growth, % of control [2] [%]	cell viability, % of control (lower = more cytotoxic) [3] [%]	viability (% of control) [4] [%]	Potency [5]	Potency [6]	Potency [7]	parasite growth, % of DMSO control [8] [%]	parasite growth remaining, % of DMSO control (lower = more inhibition) [9] [%]	Potency [10]	outcome [11]	Potency [12]	remaining proliferation (% of control), lower = more inhibition [13] [%]	Potency [14]	Potency [15]	IC50 (viability decrease) [16]	Potency [17]	Potency [18]
Cn1c(N2CCCCS2(=O)=O)nc(C(=O)NCc2ccc(F)cc2)c(O)c1=O	83.1	62.6	60.2	96.9	inactive	inactive	23.5 µM (active)	–	–	–	–	–	–	–	–	–	–	–
O=c1[nH]cnc2c1ncn2[C@H]1CC[C@@H](CO)O1	101	–	93.2	121	inactive	inactive	–	178	97.1	inactive	inactive	–	–	–	–	–	–	–
CNC(=O)c1ccc2cc(C3(O)CCn4cncc43)ccc2c1 (stereo not drawn)	74.8	–	82.2	94.8	inactive	inactive	–	84.5	–	–	–	inactive	–	–	–	–	–	–
Cc1nnc(C(C)C)n1C1C[C@H]2CC[C@@H](C1)N2CC[C@H](NC(=O)C1CCC(F)(F)CC1)c1ccccc1 (stereo partly drawn)	55.4	92.4	75.3	104	inactive	inactive	26.4 µM (active)	69.7	100	–	–	–	–	–	–	–	–	–
CC(C)(C)OC(=O)N[C@H]1CCCCCC=C[C@@H]2C[C@@]2(C(=O)NS(=O)(=O)C2CC2)NC(=O)[C@@H]2C[C@@H](OC(=O)N3Cc4cccc(F)c4C3)CN2C1=O	–	4.63	46.5	99.3	inactive	inactive	inactive	11.7	40.6	–	–	–	–	–	–	–	–	–
CN1CCN(CCOc2cc(OC3CCOCC3)c3c(Nc4c(Cl)ccc5c4OCO5)ncnc3c2)CC1	7.87	6.19	54.1	2.69	inactive	inactive	29.6 µM (active)	5.31	8.1	–	–	–	-0.659	inactive	1.87 µM (active)	20.9 µM (active)	–	–
CN[C@@H](C)C(=O)N[C@H]1CN(C(=O)CC(C)C)CC[C@H]2CC[C@@H](C(=O)NC(c3ccccc3)c3ccccc3)N2C1=O	27.9	72.2	19.5	9.02	inactive	inactive	–	69.1	–	–	–	inactive	–	–	–	–	–	–
N[C@@]1(C(=O)O)CS(=O)(=O)[C@H]2[C@H](C(=O)O)[C@H]21	112	59.7	78.4	76	inactive	inactive	18.7 µM (active)	57.1	88.4	–	–	–	–	–	–	–	–	–
O=C(O)CCC1CCC(c2cc(F)ccc2F)(S(=O)(=O)c2ccc(Cl)cc2)CC1 (stereo not drawn)	–	–	8.09	9.48	inactive	inactive	11.8 µM (active)	66.9	93.8	–	–	–	56.3	–	inactive	inactive	3.32 µM (active)	inactive
CO[C@H]1C=CO[C@@]2(C)Oc3c(C)c(O)c4c(O)c(c5c(c4c3C2=O)NC2(CCN(CC(C)C)CC2)N=5)=NC(=O)C(C)=CC=C[C@H](C)[C@H](O)[C@@H](C)[C@@H](O)[C@@H](C)[C@H](OC(C)=O)[C@H]1C	–	5.92	106	97.3	inactive	inactive	inactive	5.28	17.8	–	–	–	–	–	–	–	–	–
COc1cc2ncnc(-n3nc(-c4ccccn4)nc3N)c2cc1OC	11.1	6.36	59.8	46.1	inactive	inactive	18.7 µM (active)	15.5	31.2	–	–	–	74	inactive	5.9 µM (active)	3.32 µM (active)	–	18.7 µM (active)
C[C@]12CC[C@@H]3c4ccc(O)cc4C[C@@H](CCCCCCCCCS(=O)CCCC(F)(F)C(F)(F)F)[C@H]3[C@H]1CC[C@H]2O (stereo partly drawn)	10.8	3.95	105	108	inactive	inactive	inactive	5.44	8.45	–	–	–	–	–	–	–	–	–
CN(C)CCC=C1c2ccccc2COc2ccc(CC(=O)O)cc21	121	99.1	162	98	inactive	inactive	–	91.3	91.8	–	–	inactive	–	–	–	–	–	–
NS(=O)(=O)c1ccc(NC2=CC(=O)c3ccccc3C2=O)cc1	8.91	–	162	88.5	inactive	inactive	–	6.05	–	–	–	1.87 µM (active)	–	–	–	–	–	–
COc1cc(N2CCC(N3CCN(C)CC3)CC2)ccc1Nc1ncnc(Nc2ccccc2S(=O)(=O)C(C)C)n1	–	4.08	2	6.26	inactive	inactive	–	–	8.1	–	–	20.9 µM (active)	–	–	–	–	–	–
CCOc1ccc(Nc2nc(-c3c(C)nc4ccccn34)cs2)cc1	15.8	4.43	11	7.46	inactive	inactive	inactive	11.9	17.3	–	–	–	7.43	0.296 µM (active)	–	0.0264 µM (active)	–	–
O=C(OCC#CCSc1nnc(-c2cccc3ccccc23)o1)c1cc2ccccc2s1	64.2	44.7	91.8	118	inactive	inactive	–	49.1	83	–	–	inactive	–	–	–	–	–	–
Cc1ccc(F)c(NC(=O)Nc2ccc(-c3cccc4[nH]nc(N)c34)cc2)c1	13.4	–	5.38	1.55	inactive	inactive	–	6.52	–	–	–	–	23.1	–	–	26.4 µM (active)	–	–
CO[C@H]1C[C@@H]2CC[C@@H](C)[C@@](O)(O2)C(=O)C(=O)N2CCCC[C@@H]2C(=O)O[C@H]([C@H](C)C[C@@H]2CC[C@H](OP(C)(C)=O)[C@H](OC)C2)CC(=O)[C@H](C)C=C(C)[C@@H](O)[C@@H](OC)C(=O)[C@H](C)C[C@H](C)C=CC=CC=C1C	9.19	8.46	10.4	5.8	inactive	inactive	–	4.92	6.6	–	–	–	–	–	–	–	–	–

From PubChem BioAssay (NCATS)
